# Source: the supplement of paper PMC8371130
# Structures can show the parent of a compound that is named as a salt.
# Test system: HL-1
# Test: relative cell viability (CellTiter-Glo) vs DMSO control (% of DMSO control); higher = more viable cells
# How it was run: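 Compounds at 40, 200, 1000 or 5000 nM in 0.01% DMSO were added to HL-1 mouse atrial cardiomyocytes plated at 1000 cells per well in 384-well plates. The next day, cells were exposed to 1% O2 for 48 h and then reoxygenated for 24 h, or left in normoxia for the same time. Viability was read with CellTiter-Glo luminescence and normalised to vehicle-treated controls.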
# [1] = oxygen condition: hypoxia 48 h (1% O2) + reoxygenation 24 h, 40 nM
# [2] = oxygen condition: hypoxia 48 h (1% O2) + reoxygenation 24 h, 200 nM
# [3] = oxygen condition: hypoxia 48 h (1% O2) + reoxygenation 24 h, 1000 nM
# [4] = oxygen condition: hypoxia 48 h (1% O2) + reoxygenation 24 h, 5000 nM
# [5] = oxygen condition: normoxia 72 h, 40 nM
# [6] = oxygen condition: normoxia 72 h, 200 nM
# [7] = oxygen condition: normoxia 72 h, 1000 nM
# [8] = oxygen condition: normoxia 72 h, 5000 nM
SMILES,relative cell viability [1],relative cell viability [2],relative cell viability [3],relative cell viability [4],relative cell viability [5],relative cell viability [6],relative cell viability [7],relative cell viability [8]
COc1cc(OC)c(C(=O)CCCN2CCCC2)c(OC)c1 [Buflomedil HCl],101,99.7,100,114,108,103,105,114
CC(=O)OCC(=O)NCCCOc1cccc(CN2CCCCC2)c1 [Roxatidine acetate HCl],105,104,99.8,114,110,102,107,108
CCOC(=O)c1ncn2c1CN(C)C(=O)c1cc(F)ccc1-2 [Flumazenil],104,107,100,115,107,98.5,104,106
CC(=O)O[C@H]1C[C@@H]2CC[C@@H]3[C@H](CC[C@@]4(C)[C@H]3C[C@H]([N+]3(C)CCCCC3)[C@@H]4OC(C)=O)[C@@]2(C)C[C@@H]1N1CCCCC1 [Vecuronium Bromide],112,118,114,119,112,115,122,124
CCCCOc1ccc(OCCCN2CCOCC2)cc1 [Pramoxine HCl],106,110,110,118,110,107,97.5,119
O=C(CCCCCCC(=O)Nc1ccccc1)NO [Vorinostat],101,105,85,27.2,103,101,90.1,14.6
Nc1[nH]cnc2ncnc1-2 [Adenine sulfate],101,101,105,111,113,105,110,113
CCCCC1C(=O)N(c2ccccc2)N(c2ccccc2)C1=O [Phenylbutazone],100,104,93.3,110,102,112,43.1,112
Cc1cccc(C)c1NC(=O)C1CCCCN1C (stereo not drawn) [Mepivacaine HCl],102,99.8,121,105,102,110,111,111
CCCCCN(C)CCC(O)(P(=O)(O)O)P(=O)(O)O [Ibandronate sodium],100,95.3,93.1,91,99.9,99.4,92.6,84.4
CC(C)NCC(O)COc1ccc(CCOCC2CC2)cc1 (stereo not drawn) [Betaxolol hydrochloride],107,104,106,79.8,105,106,86.5,69.3
CCN(CCCc1ccccc1)CCCc1ccccc1 [Alverine Citrate],107,110,102,110,102,105,106,113
Clc1ccc(C(c2ccccc2Cl)C(Cl)Cl)cc1 (stereo not drawn) [Mitotane],108,105,107,102,104,110,106,121
CCOC(=O)c1ccc(OC(=O)CCCCCNC(=N)N)cc1 [Gabexate mesylate],107,105,112,108,101,98.9,109,110
CC[C@@H]1C(=O)OC[C@@H]1Cc1cncn1C [Pilocarpine HCl],104,111,105,110,115,104,106,119
CN1C2=CC(=O)/C(=N\NC(N)=O)C=C2CC1S(=O)(=O)O (stereo not drawn) [Carbazochrome sodium sulfonate],99,97,101,112,95,102,89.9,108
CCN(CC)CCOc1ccc(C(=C(Cl)c2ccccc2)c2ccccc2)cc1 [Clomifene citrate],101,104,107,35.1,111,106,98.2,6.57
CS(=O)(=O)c1ccc(C(=O)Nc2ccc(Cl)c(-c3ccccn3)c2)c(Cl)c1 [Vismodegib],103,107,108,117,104,110,114,112
C=C1/C(=C\C=C2/CCC[C@]3(C)[C@@H]([C@H](C)CCCC(C)(C)O)CC[C@@H]23)C[C@@H](O)C[C@@H]1O [Calcitriol],90.8,91.2,92.9,91,94.5,92.6,93.6,89.9
Cc1ccc(C)c(OCCCC(C)(C)C(=O)O)c1 [Gemfibrozil],98.5,104,101,103,102,113,106,106
CC1COc2c(N3CCN(C)CC3)c(F)cc3c(=O)c(C(=O)O)cn1c23 (stereo not drawn) [Ofloxacin],99.3,99.8,97.8,108,98.5,97.3,62.4,115
